This note sets out measurements from PubChem BioAssay (Tox21).

Structures are written as SMILES. Where “and” joins values, the source holds several entries; their conditions need not be identical. Equal values may be shown once. A number with no mark means an inactive call. Inconclusive results are not listed. Calls of active or inactive are those of the source. Calls follow the shape of the dose curve; as a rule, active = well fitted curve in the direction sought with a large enough effect in the repeat runs; inconclusive = weak or mixed curves; inactive = no such curve, though single readings can be large; an effect the other way counts as inactive or inconclusive.

Test [1] can be described thus: A CellTox Green Cytotoxicity Assay to monitor cytotoxicity in HEK293 cells - 40 hour (AID 1224871). Also: nearly all actives have a fitted effect of over 45% in size. Also: potency is read from the fitted curve at half-maximal effect. The method, boiled down:
(§1)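 Fluorescence intensity, read at 0, 8, 16, 24, 32 and 40 h of compound treatment, reflected dye binding to DNA of dead HEK293 cells; compounds (23 nL, DMSO) were added 5 h after plating cells with reagent.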

Test [2] can be described thus: qHTS RealTime-Glo MT Cell Viability Assay in HepG2 cells - 8 hour (AID 1224873). Also: nearly all actives have a fitted effect of over 55% in size. The method, boiled down: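 HepG2 cells mixed with RealTime-Glo MT reagents (NanoLuc plus cell-permeant prosubstrate) were seeded at 600 cells/well, incubated 5 h at 37 C/5% CO2, then pinned with compounds in DMSO; nonlytic luminescence tracked viability during 40 h treatment.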
Test [3] in a line: A CellTox Green Cytotoxicity Assay to monitor cytotoxicity in HEK293 cells - 24 hour (AID 1224875). Also: nearly all actives have a fitted effect of over 45% in size. Also: potency is read from the fitted curve at half-maximal effect. The method, boiled down: as §1
A short description of test [4]: A CellTox Green Cytotoxicity Assay to monitor cytotoxicity in HepG2 cells - 16 hour (AID 1224876). Also: nearly all actives have a fitted effect of over 45% in size. Also: potency is read from the fitted curve at half-maximal effect. The procedure, abridged:
(§2)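 Using 1536-well format, dye-containing HepG2 suspension was seeded, allowed 5 h at 37 C/5% CO2, dosed by pintool with compounds, positive and negative controls, and imaged for fluorescence across 40 h.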

A short description of test [5]: qHTS RealTime-Glo MT Cell Viability Assay in HepG2 cells - 32 hour (AID 1224877). Also: nearly all actives have a fitted effect of over 55% in size. Also: potency is read from the fitted curve at half-maximal effect. The method, boiled down: (§3)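 HepG2 cells (600/well) were dispensed with RealTime-Glo reagents, incubated 5 h at 37 °C, then treated with compounds in DMSO for up to 40 h. Nonlytic NanoLuc luminescence reflecting viable cells was read at each stated time point.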
A general note: Quantitative high-throughput screening tests each substance at several concentrations.

The nature of test [6]: A CellTox Green Cytotoxicity Assay to monitor cytotoxicity in HepG2 cells - 24 hour (AID 1224878). Also: nearly all actives have a fitted effect of over 45% in size. Also: potency is read from the fitted curve at half-maximal effect. The method, boiled down: as §2
Test [7] can be described thus: A CellTox Green Cytotoxicity Assay to monitor cytotoxicity in HepG2 cells - 40 hour (AID 1224879). Also: nearly all actives have a fitted effect of over 40% in size. Also: potency is read from the fitted curve at half-maximal effect. The method, boiled down: as §2
Test [8] can be described thus: qHTS RealTime-Glo MT Cell Viability Assay in HEK293 cells - 0 hour (AID 1224880). The procedure, abridged: (§4)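 Viable HEK293 cells reduce a cell-permeant prosubstrate; the product diffuses out and is consumed by NanoLuc in the medium to give light. Compounds went in after a 5 h incubation and plates were read over the treatment course.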
Test [9] in a line: A CellTox Green Cytotoxicity Assay to monitor cytotoxicity in HEK293 cells - 32 hour (AID 1224881). Also: nearly all actives have a fitted effect of over 40% in size. The method, boiled down:
as §1

A short description of test [10]: A CellTox Green Cytotoxicity Assay to monitor cytotoxicity in HepG2 cells - 32 hour (AID 1224883). Also: nearly all actives have a fitted effect of over 50% in size. Also: potency is read from the fitted curve at half-maximal effect. The method, boiled down: as §2
Test [11] in a line: A CellTox Green Cytotoxicity Assay to monitor cytotoxicity in HEK293 cells - 8 hour (AID 1224884). Also: nearly all actives have a fitted effect of over 35% in size. Also: potency is read from the fitted curve at half-maximal effect. The procedure, abridged:
as §1

The nature of test [12]: qHTS RealTime-Glo MT Cell Viability Assay in HepG2 cells - 16 hour (AID 1224885). Also: nearly all actives have a fitted effect of over 50% in size. The method, boiled down: as §3
Test [13] is described as follows: A CellTox Green Cytotoxicity Assay to monitor cytotoxicity in HEK293 cells - 16 hour (AID 1224888). Also: nearly all actives have a fitted effect of over 35% in size. Also: potency is read from the fitted curve at half-maximal effect. The procedure, abridged:
as §1

Test [14] can be described thus: qHTS RealTime-Glo MT Cell Viability Assay in HepG2 cells - 0 hour (AID 1224889). Also: nearly all actives have a fitted effect of over 50% in size. The method, boiled down: as §3
A short description of test [15]: A CellTox Green Cytotoxicity Assay to monitor cytotoxicity in HepG2 cells - 8 hour (AID 1224890). Also: nearly all actives have a fitted effect of over 45% in size. Also: potency is read from the fitted curve at half-maximal effect. The method, boiled down:
as §2

Test [16] is described as follows: qHTS RealTime-Glo MT Cell Viability Assay in HEK293 cells - 16 hour (AID 1224872). Also: nearly all actives have a fitted effect of over 50% in size. Also: potency is read from the fitted curve at half-maximal effect. The method, boiled down: (§5)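 HEK293 cells seeded with NanoLuc/prosubstrate reagent, rested 5 h at 37 C, then dosed and kept at 37 C up to 40 h. Nonlytic real-time luminescence from viable cells read at 0, 8, 16, 24, 32 and 40 h.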
Test [17] is described as follows: qHTS RealTime-Glo MT Cell Viability Assay in HEK293 cells - 40 hour (AID 1224874). Also: nearly all actives have a fitted effect of over 50% in size. Also: potency is read from the fitted curve at half-maximal effect. As to conditions: RealTime-Glo luminescence; max response: stronger effect = lower value. The method, boiled down: as §4
Test [18] can be described thus: A CellTox Green Cytotoxicity Assay to monitor cytotoxicity in HepG2 cells - 0 hour (AID 1224882). Also: nearly all actives have a fitted effect of over 35% in size. The procedure, abridged: as §2
Test [19] can be described thus: qHTS RealTime-Glo MT Cell Viability Assay in HEK293 cells - 24 hour (AID 1224886). Also: nearly all actives have a fitted effect of over 50% in size. Also: potency is read from the fitted curve at half-maximal effect. The procedure, abridged:
as §5

Test [20] is described as follows: qHTS RealTime-Glo MT Cell Viability Assay in HEK293 cells - 8 hour (AID 1224887). Also: nearly all actives have a fitted effect of over 50% in size. Also: potency is read from the fitted curve at half-maximal effect. The method, boiled down: as §4
% is scaled to controls: 0 for no effect and ±100 for the full control effect.

With `Cc1ccc(-n2nc(C(C)(C)C)cc2NC(=O)Nc2ccc(OCCN3CCOCC3)c3ccccc23)cc1`, the Potency entry in test [1], in test [2], in test [3], in test [4], in [5] and in test [6] was “inactive” each time. Besides, the Potency result in test [7], in [8], in test [9], in test [10], in test [11] and in [12] was “inactive” each time. Further, the Potency entry in test [13], in [14] and in test [15] was “inactive” each time.

Consider `CC(C)n1nc(-c2cc3cc(O)ccc3[nH]2)c2c(N)ncnc21`, for which the Potency was 477 nM (active) in test [16]; 190 nM (active) in [17]; 23.9 µM (active) in [7]; 23.9 µM (active) in [10]; 0.301 µM (active) in test [19]. Besides, the Potency result in [2], in test [3], in test [4], in [8], in test [9] and in test [18] was “inactive” each time. The Potency result in [11], in [12], in [13], in [14] and in test [15] was “inactive” throughout.

For `CCCCCCCCS(=O)C(C)Cc1ccc2c(c1)OCO2` (stereo unspecified), the Potency entry in [1], in [2], in test [3], in test [4], in test [5] and in test [6] was “inactive” in each case. The Potency entry in test [7], in test [8], in test [9], in [18], in test [10] and in test [11] was “inactive” throughout. Further, the Potency result in test [12], in test [13], in test [14] and in test [15] was “inactive” in each case.

For `COc1ccc(-c2ccc3cc(C(=O)O)ccc3c2)cc1C12CC3CC(CC(C3)C1)C2`, the Potency entry in [1], in test [3], in test [8], in [9], in test [11] and in [20] was “inactive” in each case. The Potency entry in test [13] and in test [14] was “inactive” throughout. Further, the Potency in [6] was 23.9 µM (active); in [7], 19 µM (active); in [10], 21.3 µM (active); in test [19], 4.77 µM (active).

Regarding `CCCCN(CCCC)c1ccc(C(=O)c2ccccc2C(=O)O)c(O)c1`, the Potency entry in test [16], in [2], in test [4], in [5], in [8] and in test [18] was “inactive” each time. Moreover, the Potency result in test [12], in test [19], in [20], in test [14] and in test [15] was “inactive” throughout. Moreover, the max response in [17] is -24.6%.

`O=c1[nH]sc2cc(Cl)ccc12`: the Potency result in test [1], in test [3], in test [8], in test [9], in test [18] and in [11] was “inactive” in each case. Further, the Potency result in test [20], in test [13] and in test [14] was “inactive” throughout.

As for `Cc1[nH]nc2c1N=C(c1ccccc1Cl)c1cc([N+](=O)[O-])ccc1N2`, the Potency result in test [1], in [2], in test [3], in [5], in test [6] and in test [7] was “inactive” in each case. Moreover, the Potency entry in [8], in test [9], in [18], in [10], in test [11] and in test [12] was “inactive” throughout. Further, the Potency entry in test [20], in [14] and in [15] was “inactive” each time.

For the molecule `N/C(=N\N=C\c1ccc(Cl)cc1)N/N=C/c1ccc(Cl)cc1`, the Potency was 23.9 µM (active) in [1]; 23.9 µM (active) in test [3]; 21.3 µM (active) in test [4]; 21.3 µM (active) in [6]; 23.9 µM (active) in test [7]; 23.9 µM (active) in test [10]. In addition, the Potency in [11] was 23.9 µM (active); in test [13], 23.9 µM (active); in test [15], 21.3 µM (active).

Take `COc1cccc2c1C(=O)c1c(O)c3c(c(O)c1C2=O)C[C@@](O)(C(=O)CO)C[C@@H]3O[C@H]1C[C@H](N)[C@H](O[C@@H]2CCCCO2)[C@H](C)O1`: the Potency result in test [1], in [3], in test [8], in [9], in test [20] and in test [13] was “inactive” in each case. Besides, the Potency result in test [14] is “inactive”. For the same molecule, the Potency in test [17] is 190 nM (active); in test [5], 1.9 µM (active); in test [6], 9.52 µM (active); in test [7] it was 1.51 µM (active); in test [10], 1.69 µM (active); in [19] it was 0.338 µM (active). The Potency in test [15] was 23.9 µM (active).

With `NNc1nc(-c2ccc([N+](=O)[O-])cc2)cs1`, the Potency result in [1], in [3], in test [4], in test [6], in [7] and in [8] was “inactive” each time. Besides, the Potency entry in test [9], in test [18], in test [10], in test [20], in test [13] and in [14] was “inactive” in each case. For the same molecule, in [15], the Potency result is “inactive”. Further, the Potency was 24500 nM (active) in test [17] and 24.5 µM (active) in test [19].

Consider `CCCCCCOC(=O)c1ccc(O)cc1`, for which the Potency in test [16] is 43.7 µM (active) and 21.9 µM (active); in [17], 43.7 µM (active) and 21.9 µM (active); in test [4] it was 8.71 µM (active); in test [6], 43.7 µM (active) and 9.77 µM (active); in [7] it was 43.7 µM (active) and 11 µM (active); in [10], 43.7 µM (active) and 7.76 µM (active). Further, the Potency in test [19] was 43.7 µM (active) and 24.5 µM (active); in test [20] it was 43.7 µM (active) and 24.5 µM (active). Besides, the Potency entry in [2], in test [3], in test [5], in test [8], in [18] and in [11] was “inactive” throughout. Also, the Potency result in test [12], in [13], in test [14] and in [15] was “inactive” throughout.

Turning to `CC(C)OC(=O)c1cc2c(OCC(O)CNC(C)(C)C)cccc2[nH]1` (stereo unspecified), the Potency in test [16] is 4770 nM (active); in [17], 9520 nM (active); in [19], 9.52 µM (active); in test [20] it was 9.52 µM (active). Also, the Potency entry in [2], in test [4], in [5], in test [6], in [8] and in test [12] was “inactive” each time. Besides, the Potency entry in test [15] is “inactive”.

On to `Clc1ccc2cc3ccccc3cc2c1`, for which the Potency result in test [1], in [2], in test [3], in [4], in [5] and in test [6] was “inactive” in each case. Also, the Potency result in test [9], in [18], in [11], in [12], in test [14] and in test [15] was “inactive” in each case.

In the case of `CCc1oc2ccccc2c1C(=O)c1cc(Br)c(O)c(Br)c1`, the Potency result in [1], in [2], in [3], in [5], in test [6] and in [7] was “inactive” in each case. Besides, the Potency entry in [8], in test [9], in [18], in test [10], in [11] and in test [12] was “inactive” in each case. Moreover, the Potency result in test [19], in test [20], in [13], in [14] and in [15] was “inactive” each time.
